# Reference: PubChem BioAssay
# A number with no mark means an inactive call. Entries that show only a call come without a potency. For part of these data: Potency and affinity values are given separately. Active and inactive are the calls of the source. Unless noted, no rule for the calls is given here.
# Assays:
# [1] = antimalarial activity against Dd2 strain (AID 2302;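 active = growth inhibition above 50% at the single 2 µM test dose, taken to imply half-maximal potency below 2 µM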); settings: P. falciparum Dd2 in RBCs, LDH growth readout, 72 h; at 2 µM; active compounds read high
# [2] = HepG2 cytotoxicity, primary screen, cytotoxicity control for P. falciparum antimalarial project, cell-based, ATP luminescence (AID 2303;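 active = inhibition above 50%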); settings: HepG2 viability, 24-48 h, at 10 µM, active compounds read high
# [3] = biological target: L-lactate dehydrogenase (Plasmodium falciparum (isolate CDC / Honduras)) (UniProt Q27743); test: PfLDH activity inhibition – cell lysate, 3D7 strain, counter-screen for P. falciparum growth inhibition project (AID 2304); settings: P. falciparum 3D7 crude extract, LDH APAD/NBT absorbance; at 2 µM; active compounds read high
# [4] = inhibition of 3D7 malaria parasite growth – strain 3D7 (AID 2306); settings: P. falciparum 3D7 erythrocytic growth, LDH absorbance, 72 h; at 2 µM; active compounds read high
# [5] = biological target: Calcium-dependent protein kinase 1 (Plasmodium falciparum (isolate 3D7)) (UniProt P62344); test: PfCDPK1 kinase inhibitors, biochemical, TCAMS library (AID 1159585; cut-off not given, nearly all actives have IC50 up to about 0.98 µM;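 also: inhibitors leave more ATP so luminescence rises with inhibition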); settings: recombinant PfCDPK1, Kinase-Glo ATP depletion luminescence
# [6] = biological target: Plasmodium falciparum protein kinase 6 (PK6, PF3D7_1337100) (UniProt Q8IDW1); test: PfPK6 kinase inhibitors, biochemical, TCAMS library (AID 1159586); settings: recombinant PfPK6, Kinase-Glo ATP depletion luminescence
# [7] = biological target: Protein kinase 7 (PK7), Plasmodium falciparum 3D7 (PF3D7_0213400) (UniProt Q7YTF7); test: inhibition of Plasmodium PK7 catalytic activity – biochemical, TCAMS antimalarial set, Kinase-Glo luminescence (AID 1159587); settings: recombinant PfPK7, Kinase-Glo ATP depletion luminescence
# [8] = biological target: Calcium-dependent protein kinase 4 (Plasmodium falciparum (isolate 3D7)) (UniProt Q8IBS5); test: PfCDPK4 kinase inhibitors, biochemical, TCAMS library (AID 1159588; cut-off not given, nearly all actives have IC50 up to about 0.91 µM); settings: recombinant PfCDPK4, Kinase-Glo ATP depletion luminescence
# Calcium-dependent protein kinase 4 (Plasmodium falciparum (isolate 3D7)), sequence (Q8IBS5 whole entry, looked up): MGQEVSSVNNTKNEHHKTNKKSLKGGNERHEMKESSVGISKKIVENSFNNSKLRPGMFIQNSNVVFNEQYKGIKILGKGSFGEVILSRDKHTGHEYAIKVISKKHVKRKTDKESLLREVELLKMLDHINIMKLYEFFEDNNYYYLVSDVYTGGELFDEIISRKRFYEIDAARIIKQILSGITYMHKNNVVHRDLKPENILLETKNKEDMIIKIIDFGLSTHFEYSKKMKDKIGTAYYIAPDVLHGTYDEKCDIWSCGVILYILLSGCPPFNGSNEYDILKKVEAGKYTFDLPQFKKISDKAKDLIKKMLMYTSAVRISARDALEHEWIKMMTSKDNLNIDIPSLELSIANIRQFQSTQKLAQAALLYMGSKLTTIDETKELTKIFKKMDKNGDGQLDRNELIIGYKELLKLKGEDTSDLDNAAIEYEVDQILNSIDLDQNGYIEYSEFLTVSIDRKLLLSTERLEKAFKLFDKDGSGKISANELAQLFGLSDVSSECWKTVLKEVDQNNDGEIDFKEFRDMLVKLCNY
# Plasmodium falciparum protein kinase 6 (PK6, PF3D7_1337100), sequence (Q8IDW1 1-305): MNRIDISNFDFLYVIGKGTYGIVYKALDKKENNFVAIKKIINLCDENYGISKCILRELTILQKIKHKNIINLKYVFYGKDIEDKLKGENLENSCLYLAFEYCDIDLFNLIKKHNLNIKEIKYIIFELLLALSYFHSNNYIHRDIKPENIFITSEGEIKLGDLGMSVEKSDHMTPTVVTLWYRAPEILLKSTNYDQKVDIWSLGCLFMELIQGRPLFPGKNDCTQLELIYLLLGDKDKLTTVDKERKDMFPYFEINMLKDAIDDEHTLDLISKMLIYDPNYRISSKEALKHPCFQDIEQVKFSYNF
# L-lactate dehydrogenase (Plasmodium falciparum (isolate CDC / Honduras)), sequence (Q27743 whole entry, looked up): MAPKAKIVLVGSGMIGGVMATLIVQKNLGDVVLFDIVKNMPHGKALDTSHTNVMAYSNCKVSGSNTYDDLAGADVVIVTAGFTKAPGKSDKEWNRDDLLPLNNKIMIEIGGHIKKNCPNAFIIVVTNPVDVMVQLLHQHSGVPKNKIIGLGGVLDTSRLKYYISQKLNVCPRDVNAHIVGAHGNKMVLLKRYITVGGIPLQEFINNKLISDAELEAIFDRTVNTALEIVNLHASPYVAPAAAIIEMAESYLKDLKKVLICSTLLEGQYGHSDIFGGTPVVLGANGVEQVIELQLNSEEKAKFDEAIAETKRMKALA
# Calcium-dependent protein kinase 1 (Plasmodium falciparum (isolate 3D7)), sequence (P62344 whole entry, looked up): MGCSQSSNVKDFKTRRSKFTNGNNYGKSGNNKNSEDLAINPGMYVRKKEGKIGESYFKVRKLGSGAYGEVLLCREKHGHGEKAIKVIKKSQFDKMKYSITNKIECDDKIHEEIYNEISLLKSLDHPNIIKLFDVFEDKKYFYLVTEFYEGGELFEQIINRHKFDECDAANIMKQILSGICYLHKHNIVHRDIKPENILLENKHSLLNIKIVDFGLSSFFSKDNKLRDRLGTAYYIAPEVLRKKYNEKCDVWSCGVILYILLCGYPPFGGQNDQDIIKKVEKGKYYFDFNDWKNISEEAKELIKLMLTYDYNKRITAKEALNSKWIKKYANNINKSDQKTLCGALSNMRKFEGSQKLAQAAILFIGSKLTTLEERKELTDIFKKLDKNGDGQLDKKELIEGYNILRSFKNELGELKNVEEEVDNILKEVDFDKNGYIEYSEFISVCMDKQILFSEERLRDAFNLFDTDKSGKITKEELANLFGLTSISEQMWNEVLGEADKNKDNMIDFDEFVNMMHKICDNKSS
# Protein kinase 7 (PK7), Plasmodium falciparum 3D7 (PF3D7_0213400), sequence (Q7YTF7 1-343): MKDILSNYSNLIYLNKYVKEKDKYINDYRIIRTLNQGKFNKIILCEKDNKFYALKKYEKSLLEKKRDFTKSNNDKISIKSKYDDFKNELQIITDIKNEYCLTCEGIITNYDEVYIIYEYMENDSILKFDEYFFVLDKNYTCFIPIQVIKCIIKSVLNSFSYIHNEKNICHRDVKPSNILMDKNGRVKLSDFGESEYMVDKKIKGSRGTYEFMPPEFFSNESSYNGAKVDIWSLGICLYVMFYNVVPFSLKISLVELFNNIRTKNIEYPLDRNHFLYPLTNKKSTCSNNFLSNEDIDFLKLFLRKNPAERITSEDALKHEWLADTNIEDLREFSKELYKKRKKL
Compound,growth inhibition [1],inhibition [2],inhibition [3],growth inhibition [4],outcome [5],outcome [6],outcome [7],outcome [8]
COc1ccc(CNC2CCN(C)CC2)cc1-c1ccc(S(=O)(=O)NCC2CCCO2)s1 (configuration not stated),18%,18%,5%,95% (active),inactive,inactive,inactive,inactive
COc1cc(C2C(Oc3ccccc3)C(=O)N2Cc2ccc(F)cc2)cc(OC)c1OC (configuration not stated),97% (active),-2%,4%,100% (active),inactive,inactive,inactive,inactive
CC(=O)Nc1ccc(CN2CCN(C(c3ccc(F)cc3)c3ccc(F)cc3)CC2)cc1,79% (active),4%,0%,93% (active),inactive,inactive,inactive,inactive
O=C1Nc2cccc3c2C1(CCCCCN1CCC(c2c[nH]c4ccncc24)CC1)CCC3 (configuration not stated),3%,8%,6%,95% (active),inactive,inactive,inactive,inactive
Cc1cccc2[nH]c(-c3ccc(-c4ccc(CNCc5ccc(CN)cc5)cc4)cc3)nc12,46%,14%,-4%,100% (active),inactive,inactive,inactive,inactive
CC(C)N1CCC(NC(=O)N2CCCN(c3ncnc4cc(-c5ccc(Cl)cc5)sc34)CC2)CC1,7%,6%,7%,81% (active),inactive,inactive,inactive,inactive
O=C(NC1CCN(CCN2CCC(c3c[nH]c4ccccc34)CC2)CC1)c1ccc(-c2ccc(C(F)(F)F)cc2)cc1,100% (active),100% (active),4%,99% (active),inactive,inactive,inactive,inactive
Cn1c(/C=C/C(=O)NC2CCC(CCN3CCc4ccc(C#N)cc4CC3)CC2)cc2ccccc21 (configuration not stated),29%,15%,-1%,101% (active),inactive,inactive,inactive,inactive
Oc1ccc(CCNc2nc(NCCOc3cccc4ccccc34)nc(N3CCNCC3)n2)cc1,8%,21%,1%,96% (active),inactive,inactive,inactive,inactive
COc1ccc(NC(=O)CCNc2cc(C)nc(NCc3ccccc3C)n2)cc1,61% (active),7%,-1%,94% (active),inactive,inactive,inactive,inactive
Cn1cncc1C(=O)Nc1cccc(-c2cccc(-c3nc4ccc(C(F)(F)F)cc4[nH]3)c2)c1,99% (active),38%,0%,103% (active),inactive,inactive,inactive,inactive
O=C(Nc1ccccc1)N(Cc1cccc(-c2ccc(CNCc3ccc4c(c3)OCO4)cc2)c1)C1CCN(Cc2ccccc2)CC1,82% (active),27%,7%,102% (active),inactive,inactive,inactive,inactive
CN(C)c1ccc(CN2CCC(NC(=O)c3ccc(-c4cccc(F)c4)s3)CC2)cc1,18%,55% (active),-1%,91% (active),inactive,inactive,inactive,inactive
COc1c(O)cc2oc(-c3ccc(O)cc3)cc(=O)c2c1O,0%,6%,-1%,96% (active),inactive,inactive,inactive,inactive
Cc1ccc(-n2c(=O)c3cccnc3n2CC(=O)Nc2cccc(C)c2C)cc1,20%,9%,-3%,96% (active),inactive,inactive,inactive,inactive
Cc1noc(-c2ccc3c(c2)CCN(CCC2CCC(NC(=O)/C=C/c4ccc(F)cc4)CC2)CC3)n1 (configuration not stated),39%,44%,3%,91% (active),inactive,inactive,inactive,inactive
Cn1ccnc1CNC(=O)c1ccc(-c2cccc(-c3nc4ccc(F)cc4[nH]3)c2)cc1,8%,8%,7%,96% (active),inactive,inactive,inactive,inactive
CC(=O)c1c(Cc2ccccc2Cl)c[nH]c1C,53% (active),-2%,0%,95% (active),inactive,inactive,inactive,inactive
CCN(CC)CCN(Cc1ccc(-c2ccc(C(F)(F)F)cc2)cc1)C(=O)Cn1c(CCc2cccc(F)c2F)nc(=O)c2ccc(C(F)(F)F)cc21,55% (active),19%,-2%,99% (active),inactive,inactive,inactive,inactive
CCCc1cc(Cc2cnc(N)nc2N)cc(CC)c1O,-3%,56% (active),-3%,87% (active),inactive,inactive,inactive,inactive

Compound,growth inhibition [1],inhibition [2],inhibition [3],growth inhibition [4],outcome [5],outcome [6],outcome [7],outcome [8]
CN(C)Cc1ccc(-c2ccc3c(Nc4ccc(Oc5ccccc5)cc4)ccnc3c2)o1,100% (active),10%,2%,101% (active),inactive,inactive,inactive,inactive
c1ccc(C(c2ccccc2)N2CCN(C(c3cccnc3)c3nnnn3C3CCCC3)CC2)cc1 (configuration not stated),59% (active),4%,0%,83% (active),inactive,inactive,inactive,inactive
Fc1ccc(C=NNc2ccnc3ccc(C(F)(F)F)cc23)cc1,6%,22%,4%,90% (active),inactive,inactive,inactive,inactive
N#Cc1cncc(-c2nc3c(N4CCC(Cc5ccccc5)CC4)cccc3n2C2CCNC2)c1 (configuration not stated),7%,5%,-1%,88% (active),inactive,inactive,inactive,inactive
COc1ccc(Nc2ncc3c(-c4ccc(NC(=O)c5cccc(C(F)(F)F)c5)cc4)c[nH]c3n2)cc1OC,30%,26%,4%,89% (active),inactive,inactive,inactive,inactive
Cc1cccc(CNc2nc(C)cc(NCCC(=O)Nc3ccccc3)n2)c1,54% (active),15%,-3%,101% (active),inactive,inactive,inactive,inactive
CN(C)CCOc1cc(NC(=O)Nc2ccc(-c3ccncc3)c(Cl)c2)ccc1I,100% (active),43%,4%,101% (active),inactive,inactive,inactive,inactive
CCNc1cc(C(=O)N[C@@H](Cc2ccccc2)[C@H](O)CNC2(CC)CC2)cc(N2CCCCS2(=O)=O)c1,94% (active),59% (active),0%,97% (active),inactive,inactive,inactive,inactive
Cc1cccc2c(/C=C/C(=O)NC3CCC(CCN4CCc5ccc(C#N)cc5CC4)CC3)c[nH]c12 (configuration not stated),49%,18%,-1%,91% (active),inactive,inactive,inactive,inactive
NC(=O)c1cccc(Nc2nccc(Nc3ccc4[nH]c(-c5ccccc5)cc4c3)n2)c1,98% (active),28%,-2%,101% (active),inactive,inactive,inactive,inactive
CCCCCCCCCCNCC(O)c1ccc(O)c(C(=O)OC)c1 (configuration not stated),97% (active),3%,-7%,97% (active),inactive,inactive,inactive,inactive
COc1cc2nc(NCCn3cccn3)nc(NCCc3ccccc3)c2cc1OC,100% (active),12%,-3%,102% (active),inactive,inactive,inactive,inactive
FC(F)(F)c1ccc2nc(-c3cccc(-c4cccc(CNCCc5ccncc5)c4)c3)[nH]c2c1,97% (active),31%,-8%,99% (active),inactive,inactive,inactive,inactive
NC(=O)COc1c(C2CCN(CCN3CCC(CNC(=O)c4ccc(-c5ccc(C(F)(F)F)cc5)cc4)CC3)CC2)ccc2c1CCCC2,68% (active),32%,-1%,87% (active),inactive,inactive,inactive,inactive
CN1CCN(c2ccnc3cc4c(cc23)N(C(=O)Nc2ccc(-c3ccncc3)c3ccccc23)CC4)CC1,97% (active),10%,-2%,101% (active),inactive,inactive,inactive,inactive
Cc1cc(N[C@@H](Cc2ccccc2)C(=O)NCc2cccs2)nc(NCCc2cccnc2)n1,38%,10%,-4%,84% (active),inactive,inactive,inactive,inactive
CCOc1ccc(Nc2nc(N)c3ccccc3n2)cc1,6%,28%,2%,90% (active),inactive,inactive,inactive,inactive
COc1ccc(Cn2cncc2CN(CCC(C)C)C(=O)c2ccc(Cl)nc2Cl)cc1,61% (active),19%,-1%,87% (active),inactive,inactive,inactive,inactive
N#Cc1ccc2c(c1)CCN(CCCn1c(-c3ccc4ccccc4c3)nc3ccncc31)CC2,97% (active),38%,4%,102% (active),inactive,inactive,inactive,inactive
